Shiga inhibitor = A qHTS for Small Molecule Inhibitors of Shiga Toxin | Vero cells, Shiga toxin protein synthesis inhibition reporter | actives 9.2% (n = 290,000) | inhibition, % at 38.7 µM; in the data active = inhibition mostly above about 28%, no sharp cut-off; inactive = mostly below about 43%
NS1 function inh = qHTS Assay for Inhibitors of Influenza NS1 Protein Function. Potency, µM (titrated, usually from 46.1 µM). actives 0.4% (n = 270,000). AID 2326, 2010; calls by dose curve; note: actives are rising curves; nearly all actives have a fitted effect of over 50% in size
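Growth recovery, yeast-based: influenza A NS1 expressed in S. cerevisiae causes slow growth, and suppressors are detected by OD600. The parent strain without NS1 is used as positive control.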
CHX counter = Cycloheximide Counterscreen for Small Molecule Inhibitors of Shiga Toxin; max response, %; AID 2314, 2010; cell reporter, cycloheximide protein synthesis inhibition counterscreen; actives 12% (n = 300,000); in the data active = max response mostly above about 13%, no sharp cut-off; inactive = mostly below about 14%; note: read at 38.3 µM for the half of the compounds with a filed dose
Pf growth 96h = Primary qHTS for delayed death inhibitors of the malarial parasite plastid, 96 hour incubation. P. falciparum luciferase reporter growth, 96 h. Potency, µM (highest dose often 28.7 µM), usual class: inhibitors. actives 6.9% (n = 320,000). AID 504834, 2011
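Erythrocytes infected with luciferase-expressing P. falciparum were dispensed at 2% hematocrit and 0.05% parasitemia (final), then incubated with compounds 96 hours at 37 C in 5% CO2. Luminescence after detection reagent addition reported growth.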
Pf growth 48h = Primary qHTS for delayed death inhibitors of the malarial parasite plastid, 48 hour incubation. P. falciparum luciferase growth in erythrocytes, 48 h. Potency, µM (series often up to 28.7 µM), usual class: inhibitors. actives 5.9% (n = 310,000). AID 504832, 2011
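Read-out is firefly luciferase luminescence from an integrated reporter in P. falciparum, so falling signal marks reduced parasite growth. Infected erythrocytes were at 2% hematocrit and 0.1% parasitemia (final) in Albumax-supplemented RPMI 1640.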
Of the large screens only hits and unclear results are named; the others gave an inactive call. Shown are actives, neighbours in structure and some others; about 21% of the full set was active somewhere. Unless noted, calls come from the whole dose curve; as a rule, active = well fitted inhibition curve with a large enough effect; inconclusive = small, poorly fitted or top-dose-only effect, or another doubt; inactive = no such curve, though single readings can be large or run the other way.

COc1ccc(Cc2nnc(NC(=O)c3ccc(OC)c(OC)c3)s2)cc1OC	none (no result: NS1 function inh)
COc1ccc(OC)c(NC(=O)c2cc(-c3cc(C)cc(C)c3O)n[nH]2)c1	Pf growth 96h 9.28µM (no result: Pf growth 48h)
CCSc1nnc(-c2cccc(S(=O)(=O)N(C)C)c2)n1-c1cc(OC)ccc1OC	Pf growth 96h inconclusive, Pf growth 48h inconclusive
CCOC1=C/C(=C/c2c(N)n3nc(-c4ccccc4)sc3nc2=O)C=CC1=O	Pf growth 48h inconclusive
COc1cc2ccccc2cc1C(=O)Nc1ccc(CN2CCOCC2)cc1	CHX counter 20.2
O=C(COc1ccc(Cl)cc1)NCc1ccccc1	none
COc1cccc(C(=O)Nc2nnc(CCS(=O)(=O)c3ccc(C)cc3)s2)c1	none
C/C(=C\c1ccccc1)C(=O)NCCc1ccccc1	Shiga inhibitor 65.7, CHX counter 30.8
CCOC(=O)CCc1c(C)nc(SCCN2CCCC2)c(C#N)c1C	Pf growth 96h 5.2µM, Pf growth 48h inconclusive
Cc1ccccc1-c1noc(CCC(=O)NCc2ccco2)n1	none
CCOc1ccc(C(=O)NCC(=O)NCCCSc2ccccc2)cc1OCC	Pf growth 96h 15µM
CCCCOC(=O)N/N=C/C=C/c1ccccc1	Shiga inhibitor 13.3, CHX counter 20.7, Pf growth 96h inconclusive
COc1ccc(C(=O)NN)cc1	CHX counter 24
Cc1ccc(C)c(NS(=O)(=O)c2ccc(OCC(=O)NCc3ccccn3)cc2)c1	none
CCOc1ccc(-c2cc(C(=O)NN3CCN(C)CC3)c3cc(Cl)ccc3n2)cc1	Pf growth 96h 4.1µM, Pf growth 48h 2.3µM
COc1ccc(C2C3C=CCC(c4cccc(-c5ccc(C)cc5)c4)C3C(=O)N2Cc2ccccc2)cc1Cl (centres undefined)	Pf growth 96h inconclusive, Pf growth 48h 12µM
O=c1nc2ccccc2c2n1CC(CN1CCN(C(c3ccccc3)c3ccccc3)CC1)N2 (centres undefined)	Pf growth 96h inconclusive, Pf growth 48h inconclusive
O=C(CN1CCN(Cc2ccc(F)cc2)C1=O)NC1CCCC1	none (no result: NS1 function inh)
CS(=O)(=O)N1CCN(c2ccc(NC(=O)c3ccc(-c4ccc(Cl)cc4)o3)cc2)CC1	Pf growth 96h inconclusive (no result: Pf growth 48h)
COc1ccccc1-c1coc2cc(OC(=O)N3CCOCC3)ccc2c1=O	Shiga inhibitor 101, CHX counter 48
Cc1ccc(-c2c(C(=O)N/N=C/c3ccsc3)nnn2-c2nonc2N)cc1	Pf growth 96h inconclusive, Pf growth 48h inconclusive
Cc1sc2ncnc(N(C)C3CCCCC3)c2c1C	Shiga inhibitor 45
CCN(CC)S(=O)(=O)c1cccc(C(=O)Nc2ccc3c(c2)OCO3)c1	Shiga inhibitor 91, CHX counter 35
COc1ccc2cc3cc(C(=O)NCc4ccco4)oc3nc2c1	none (no result: Pf growth 48h)
CCOC(=O)c1sc(=NC(=O)COc2ccccc2)n(C)c1C	none (no result: NS1 function inh)
CCOc1ccc(NC2=C(OC)C(=O)c3ccccc3C2=O)cc1	Shiga inhibitor 61.3, CHX counter 20.4, Pf growth 96h 1.17µM, Pf growth 48h 1.17µM
O=C(c1ccc(OC2CCN(CCc3ccccc3)CC2)cc1)N1CCC[C@H]1CO	Pf growth 96h inconclusive
COC1=C(Nc2ccc(OC)cc2)C(=O)c2ccccc2C1=O	Shiga inhibitor 133.3, CHX counter 51.7, Pf growth 96h inconclusive, Pf growth 48h 2.33µM
COc1ccc(NC(C)=O)cc1NC(=O)CSc1nc2ncccc2[nH]1	none
C#C[C@]1(OC(C)=O)CC[C@H]2[C@@H]3CCC4=CC(=O)CC[C@@H]4[C@H]3CC[C@@]21C	none (no result: NS1 function inh, Pf growth 96h, Pf growth 48h)
CC(=O)N(c1ccccc1)c1nnc(-c2cnc(C)cn2)s1	Shiga inhibitor 68.3, CHX counter 28.8
CCCS(=O)(=O)c1nc(S(=O)(=O)c2ccc(C)cc2)c(N2CCCC2)s1	Pf growth 48h 12µM (no result: Pf growth 96h)
O=C(NCCCN1CCC(Cc2ccccc2)CC1)C1CC(=O)N(C2CCCCCC2)C1 (centres undefined)	Pf growth 96h inconclusive (no result: Pf growth 48h)
CCCn1c2ccccc2c2cnn(CC(=O)NC3CCCC(C)C3C)c(=O)c21 (centres undefined)	Pf growth 96h inconclusive
CSc1nnc(C)c(=O)n1COC(=O)COc1ccccc1C	none
Cc1cccc(-c2nc(C#N)c(NCc3ccco3)o2)c1	Shiga inhibitor 53.5, CHX counter 56.7
O=C(COC(=O)CNC(=O)c1ccc(Cl)c([N+](=O)[O-])c1)NNC(=O)c1ccccc1F	none (no result: Shiga inhibitor, NS1 function inh, CHX counter)
CCCS(=O)(=O)c1c(S(=O)(=O)CCC)c2c(N)cccn2c1C(=O)c1ccc(Br)cc1	NS1 function inh inconclusive, Pf growth 48h 12µM
